{"source": "PubChem BioAssay (Tox21)", "note": "Results filed as inconclusive are left out. Where a call stands in place of a potency, no number is given. Activity calls are given as the source filed them. The call rests on the fitted dose curve. Potency means the concentration at half of the fitted maximal effect.", "data": [{"test": "p53 small molecule agonists, cell-based qHTS assay: qHTS cell viability counter screen (AID 1963581); further: nearly all actives have a fitted effect of over 45% in size", "settings": "p53RE-bla HCT-116 viability, ATP luminescence, 16 h; series mostly up to 66 µM", "source_text": "National Center for Advancing Translational Sciences [NCATS]\nDivision of Preclinical Innovation [DPI]\nU.S. Environmental Protection Agency [EPA]\nNational Institutes of Environmental Health Sciences [NIEHS]\nNational Toxicology Program [NTP]\nU.S. Food and Drug Administration [FDA]\np53, a tumor suppressor protein, is activated following cellular insult, including DNA damage and other cellular stresses. The activation of p53 regulates cell fate by inducing DNA repair, cell cycle arrest, apoptosis, or cellular senescence. The activation of p53, therefore, is a good indicator of DNA damage and other cellular stresses. The CellSensor p53RE-bla HCT-116 cell line (Invitrogen) contains a stably integrated beta-lactamase reporter gene under control of the p53 response elements. The activation of the reporter gene under culture conditions can be detected by fluorescence intensity. This cell line was used to screen the Tox21 compound library in a 1536-well plate format and to identify agonists that activate the p53 signaling pathway. The cytotoxicity of the Tox21 compound library against the p53 RE-bla HCT-116 cell line was tested in parallel by measuring the intra cellular ATP content in the same wells.\nTox21 Assay Protocol Summary:\nThe p53RE-bla cells were dispensed at 4,000 cells/5 ul/well in 1536-well black wall/clear bottom plates using a Multidrop dispenser. After the assay plates were incubated at a 37 C/5% CO2 incubator for 5 hours, 23 nL of compounds dissolved in DMSO, positive controls or DMSO only was transferred to the assay plate by a pin tool. The plates were incubated at 37 C for 16 hours. After 1 uL of LiveBLAzerTM B/G FRET substrate was added using a Flying Reagent Dispenser, the plates were incubated at room temperature for 2 hours, and fluorescence intensity was measured by an Envision plate reader. For cell viability readout that measures cytotoxicity, 4 ul/well of CellTiter-Glo reagent was added into the assay plates using a Flying Reagent Dispenser. After 30 min incubation at room temperature, the luminescence intensity in the plates was measured using a ViewLux plate reader.", "values": [{"molecule": "CCCCc1oc2ccccc2c1C(=O)c1cc(I)c(OCCN(CC)CC)c(I)c1", "Potency": "inactive"}, {"molecule": "O=C1[C@@H]2[C@H]3CC[C@H](C3)[C@@H]2C(=O)N1CCCCN1CCN(c2ncccn2)CC1", "Potency": "inactive"}, {"molecule": "CCN(Cc1cccc(S(=O)(=O)O)c1)c1ccc(C(=C2C=CC(=[N+](CC)Cc3cccc(S(=O)(=O)[O-])c3)C=C2)c2ccccc2)cc1", "Potency": "inactive"}, {"molecule": "Nc1cccc2c(N)cccc12", "Potency": "646 nM (active)"}, {"molecule": "O=[N+]([O-])C1(Br)COCOC1", "Potency": "inactive"}, {"molecule": "CN(C)[C@@H]1C(=O)C(C(N)=O)=C(O)[C@@]2(O)C(=O)C3=C(O)c4c(O)ccc(Cl)c4[C@@H](O)[C@H]3C[C@@H]12", "Potency": "inactive"}, {"molecule": "COC(C(=O)O)c1ccccc1", "note": "(stereo not given)", "Potency": "inactive"}, {"molecule": "OCCc1ccncc1", "Potency": "inactive"}, {"molecule": "N#Cc1ccccc1C#N", "Potency": "inactive"}, {"molecule": "O=Cc1ccc(Cl)c([N+](=O)[O-])c1", "Potency": "inactive"}, {"molecule": "Oc1cc(Cl)cc(Cl)c1Cl", "Potency": "inactive"}, {"molecule": "CCC(Cl)CCC(Cl)C(Cl)CC(Cl)C(Cl)C(Cl)CCl", "note": "(stereo not given)", "Potency": "inactive"}, {"molecule": "Cn1cc(C(=O)[C@@H]2CCc3nc[nH]c3C2)c2ccccc21", "Potency": "inactive"}, {"molecule": "CC(C)=CC=O", "Potency": "inactive"}, {"molecule": "SC1CCCC1", "Potency": "inactive"}, {"molecule": "CCCCCCCC/C=C/CCCOC(C)=O", "Potency": "inactive"}, {"molecule": "O=C=NCC1CCCC(CN=C=O)C1", "note": "(stereo not given)", "Potency": "inactive"}, {"molecule": "CCOc1ccc(NS(=O)(=O)c2ccc(N)cc2)nn1", "Potency": "inactive"}, {"molecule": "CC1=C(Br)C(=O)C(Br)=C/C1=C(/c1ccccc1S(=O)(=O)O)c1cc(Br)c(O)c(Br)c1C", "Potency": "inactive"}, {"molecule": "CCNCCO", "Potency": "inactive"}, {"molecule": "CCOC(=O)c1ccc(C#Cc2ccc3c(c2)C(C)(C)CCS3)nc1", "Potency": "inactive"}, {"molecule": "Cc1ccc(C(C)C)cc2c(C)ccc1-2", "Potency": "inactive"}, {"molecule": "O=C(NS(=O)(=O)/C=C/c1cccs1)c1ccc(F)cc1Br", "Potency": "inactive"}, {"molecule": "C[C@@H]1C[C@H]2[C@@H]3CCC4=CC(=O)C=C[C@]4(C)[C@@]3(Cl)[C@@H](O)C[C@]2(C)[C@@]1(OC(=O)c1ccco1)C(=O)CCl", "Potency": "inactive"}, {"molecule": "Cc1ccc(N/N=c2\\c(=O)cc/c(=N\\Nc3ccc(S(=O)(=O)O)cc3)c2=O)c(C)c1", "Potency": "inactive"}, {"molecule": "Cc1cc(O)c(Cl)c(C)c1Cl", "Potency": "inactive"}, {"molecule": "CC(=O)OC(C)C[N+](C)(C)C", "note": "(stereo not given)", "Potency": "inactive"}, {"molecule": "NCCc1ccn[nH]1", "Potency": "inactive"}, {"molecule": "CCOCC(C)O", "note": "(stereo not given)", "Potency": "inactive"}, {"molecule": "CSCC[C@H](NC(=O)[C@H](Cc1c[nH]c2ccccc12)NC(=O)CCNC(=O)OC(C)(C)C)C(=O)N[C@@H](CC(=O)O)C(=O)N[C@@H](Cc1ccccc1)C(N)=O", "Potency": "inactive"}, {"molecule": "CO[C@H]1C=CO[C@@]2(C)Oc3c(C)c(O)c4c(O)c(c5c(c4c3C2=O)=NC2(CCN(CC(C)C)CC2)N=5)NC(=O)/C(C)=C\\C=C/[C@H](C)[C@H](O)[C@@H](C)[C@@H](O)[C@@H](C)[C@H](OC(C)=O)[C@@H]1C", "Potency": "inactive"}, {"molecule": "CCc1c(C)[nH]c2c1C(=O)C(CN1CCOCC1)CC2", "note": "(stereo not given)", "Potency": "inactive"}, {"molecule": "CC(=O)OC/C=C(/C)CCC=C(C)C", "Potency": "inactive"}, {"molecule": "O=C(O)c1c(Cl)ccc(Cl)c1Cl", "Potency": "inactive"}, {"molecule": "CCCCCCCCCCCCN1CCCC1=O", "Potency": "inactive"}, {"molecule": "CCCCCCCCCCCCCCC[C@H](O)[C@@H](N)CO", "Potency": "inactive"}, {"molecule": "CCC(C)[O-].CCC(C)[O-].CCOC(=O)/C=C(/C)[O-].[Al+3]", "Potency": "inactive"}, {"molecule": "O=C1OC2(c3ccc(O)cc3Oc3cc(O)ccc32)c2ccc(N=C=S)cc21", "Potency": "inactive"}, {"molecule": "CCCCC/C=C\\C/C=C\\CCCCCCCC(=O)NC(C)c1ccccc1", "note": "(stereo not given)", "Potency": "inactive"}, {"molecule": "O=C(NOCC1CC1)c1ccc(F)c(F)c1Nc1ccc(I)cc1Cl", "Potency": "inactive"}]}]}
